Pf growth 48h: P. falciparum growth inhibition at 48 hours (one generation) | P. falciparum luciferase growth in erythrocytes, 48 h | Potency, µM (top dose mostly 28.7 µM), hits mostly inhibitors | actives 5.9% (n = 310,000)
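Growth was read as firefly luciferase luminescence after a 48 h, 37 C, 5% CO2 exposure of compounds to reporter-bearing P. falciparum cultures (0.1% parasitemia, 2% hematocrit final) in Albumax-supplemented RPMI 1640.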
Marburg entry inh: Marburg virus entry inhibition; Marburg virus pseudotyped entry inhibition, cell reporter; Potency, µM (titrated, usually from 37.8 µM), actives largely listed as inhibitors; actives 1.8% (n = 300,000); calls by dose curve; tested in HEK293 cells
HCMV antiviral: blocks human cytomegalovirus replication. activity change, negative = inhibition, % at 57.5 µM. AID 1259415. actives 4.5% (n = 410,000). HFF cells, HCMV-luciferase reporter, 72 h; stronger effect = lower value; in the data active = activity change below about -60%; inconclusive = no clear call, values can overlap the other calls; inactive = above about -39%
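Two compound doses tested in HFFs infected with HCMV-luciferase, MOI 1 PFU/cell, 72 h at 37C. Lysate luminescence read with OneGlo; data normalized against buffer-only and 10uM Salinomycin inhibitor controls.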
HCV inhibitor: inhibitors of hepatitis C virus infection | actives 3.4% (n = 340,000) | Potency, µM (highest dose often 41.8 µM), hits mostly inhibitors | Huh7.5.1 HCVcc-Cre infection, luciferase reporter, 44 h | AID 651820
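Whole-lifecycle infectious HCVcc-Cre system; cells 1,000/well, compound then virus (~0.5 moi) added 4 h after plating, 44 h culture. Luciferase read 15 sec following 15 min substrate incubation, room temp.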
Pf growth 96h: P. falciparum growth inhibition at 96 hours. Potency, µM (highest dose often 28.7 µM), actives largely listed as inhibitors. actives 6.9% (n = 320,000). P. falciparum luciferase reporter growth, 96 h. AID 504834
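Parasite growth measured via integrated firefly luciferase reporter in P. falciparum. Infected erythrocytes at 2% hematocrit, 0.05% parasitemia final were treated 96 hours at 37 C under 5% CO2, and luminescence was read.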
Lassa entry inh: inhibitors of Lassa virus binding or cell entry; Lassa virus pseudotype entry inhibition, cell reporter; Potency, µM (series often up to 37.9 µM), actives largely listed as inhibitors; actives 1.2% (n = 300,000); AID 540256; calls by dose curve; tested in HEK293 cells; note: nearly all actives have a fitted effect of over 50% in size
Hits are given with their value. This is a sample that favours compounds with a hit; in the whole collection about 14% have one here. Unless noted, calls come from the whole dose curve; as a rule, active = well fitted inhibition curve with a large enough effect; inconclusive = small, poorly fitted or top-dose-only effect, or another doubt; inactive = no such curve, though single readings can be large or run the other way.

Results for CCOc1ccc(CCNC(=O)CS(=O)Cc2nc(-c3ccc(OC)cc3)oc2C)cc1OCC (stereo not drawn) ?
Pf growth 48h: inactive; HCMV antiviral: inactive; HCV inhibitor: inconclusive; Pf growth 96h: inactive

Results for Cc1nn(Cc2ccc(F)cc2)c2sc(C(=O)Nc3ccc(N4CCOCC4)cc3N3CCOCC3)cc12 ?
Pf growth 48h: 12µM; Marburg entry inh: inconclusive; HCMV antiviral: -67; HCV inhibitor: inconclusive; Pf growth 96h: 15µM; Lassa entry inh: inconclusive

What do the screens show for `CN(C)c1ccc(C(=O)OCC(=O)c2cccs2)cc1`?
Pf growth 48h: inactive; Marburg entry inh: inconclusive; HCMV antiviral: inactive; HCV inhibitor: inactive; Pf growth 96h: 9.28µM; Lassa entry inh: inconclusive

How did Cc1csc(CNC(=O)c2cc(COc3c(C)cccc3C)on2)n1 do in these assays?
Pf growth 48h: inactive; HCMV antiviral: inactive; HCV inhibitor: inactive; Pf growth 96h: inactive

What do the screens show for `C[C@H]1[C@@H](NC(=O)Nc2cccc(C#N)c2)CC[C@@]23CCCN2C(=O)CCC[C@@H]13`?
HCMV antiviral: inactive

Results for Cc1ccccc1Nc1c(-c2cccs2)nc2cccc(C)n12 ?
Marburg entry inh: inactive; HCMV antiviral: inactive; Lassa entry inh: inactive

How did COC(=O)c1c(NC(=O)C2COc3ccccc3O2)sc2c1CCN(C(=O)OC)C2 (stereo not drawn) do in these assays?
HCMV antiviral: inactive

Results for Cc1ccc(C(=O)Nc2cccc(C(F)(F)F)c2)cc1NC(=O)c1cnnc2ccccc12 ?
Pf growth 48h: inactive; HCMV antiviral: inconclusive; HCV inhibitor: inactive; Pf growth 96h: inconclusive

What do the screens show for `CCc1ccccc1NC(=O)C(=O)NCCCN1CCOCC1`?
Marburg entry inh: inactive; HCMV antiviral: inactive; Lassa entry inh: inactive

What do the screens show for `COc1cc(NC(=O)C2CCN(S(=O)(=O)c3c(C)noc3/C=C/c3cccs3)CC2)cc(OC)c1`?
Marburg entry inh: inactive; HCMV antiviral: inactive; Lassa entry inh: inactive

What do the screens show for `Cc1ccc(NC(=O)c2c(NC(=O)c3ccco3)sc3c2CCC(C(C)(C)C)C3)c(C)c1` (stereo not drawn)?
Marburg entry inh: inactive; HCMV antiviral: inactive; Lassa entry inh: inactive

How did Cc1cccc(OCCn2c(SCC(=O)O)nc3ccccc32)c1 do in these assays?
HCMV antiviral: inactive; Lassa entry inh: inactive

Results for COc1ccc(C)cc1NC(=O)NCc1ccc2c(c1)CCN2C(=O)c1ccccc1 ?
HCMV antiviral: -91.8; Lassa entry inh: inconclusive

How did O=C(NCCC1=CCCCC1)c1cnsn1 do in these assays?
Pf growth 48h: inactive; Marburg entry inh: inactive; HCMV antiviral: inactive; HCV inhibitor: inconclusive; Pf growth 96h: 4.65µM; Lassa entry inh: inactive

Results for Cc1nn(Cc2c(Cl)cccc2Cl)c(C)c1NC(=O)c1cc(C(C)C)on1 ?
HCMV antiviral: -98; HCV inhibitor: inconclusive; Pf growth 96h: 9.3µM

What do the screens show for `CCCn1c(=O)c2sccc2n2c(CCCC(=O)Nc3ccc(Oc4ccc(Cl)cc4)cc3)nnc12`?
Marburg entry inh: inactive; HCMV antiviral: inconclusive; Lassa entry inh: inconclusive

How did OC(CN1C2=NCCCN2c2ccccc21)c1ccc(Cl)cc1 (stereo not drawn) do in these assays?
HCMV antiviral: -69; HCV inhibitor: inconclusive; Pf growth 96h: inactive

How did CCOC(=O)c1sc2nccc(N(C)C)c2c1N=CNOC do in these assays?
Marburg entry inh: inactive; HCMV antiviral: inconclusive; HCV inhibitor: inconclusive; Pf growth 96h: inactive; Lassa entry inh: inactive

Results for COc1cc(CNC(C)(C)CO)ccc1OCC(=O)Nc1ccc(Br)cc1 ?
Pf growth 48h: inactive; Marburg entry inh: inconclusive; HCMV antiviral: inactive; HCV inhibitor: 13µM; Pf growth 96h: inactive; Lassa entry inh: inactive

Results for CCN1CCN(C(=S)Nc2ccc3nc(N4CCN(C)CC4)cc(C)c3c2)CC1 ?
Pf growth 48h: inconclusive; Marburg entry inh: inconclusive; HCMV antiviral: inconclusive; HCV inhibitor: inconclusive; Pf growth 96h: inactive; Lassa entry inh: 10µM

What do the screens show for `Cc1nc2sc(-c3ccccc3)cc2c(=O)[nH]1`?
Marburg entry inh: inconclusive; HCMV antiviral: inactive; HCV inhibitor: 10µM; Pf growth 96h: inactive; Lassa entry inh: inconclusive

Results for CC(CCCC(C)(C)O)NC(=O)c1cc(COc2ccc3ncccc3c2)on1 (stereo not drawn) ?
Pf growth 48h: inconclusive; Marburg entry inh: inactive; HCMV antiviral: -88; HCV inhibitor: 5.6µM; Pf growth 96h: inactive; Lassa entry inh: inconclusive

How did C=CCn1c(SCC(=O)NCC2CCCO2)nc2scc(-c3ccccc3)c2c1=O (stereo not drawn) do in these assays?
Pf growth 48h: inconclusive; Marburg entry inh: inactive; HCMV antiviral: inactive; HCV inhibitor: inconclusive; Pf growth 96h: inactive; Lassa entry inh: inactive

Results for COc1cccc(C(=O)NC(=S)NCc2ccco2)c1 ?
Pf growth 48h: inactive; Marburg entry inh: inconclusive; HCMV antiviral: inactive; HCV inhibitor: inactive; Pf growth 96h: 3.7µM; Lassa entry inh: inconclusive

Results for Cc1ccc(NC(=O)c2cccnc2)cc1S(=O)(=O)N1CCOCC1 ?
Pf growth 48h: inactive; Marburg entry inh: inactive; HCMV antiviral: inactive; HCV inhibitor: inconclusive; Pf growth 96h: inconclusive; Lassa entry inh: inactive

Results for CCCOc1ccc(C(=O)Nc2ccc(Cl)cn2)cc1 ?
Marburg entry inh: 6.31µM; HCMV antiviral: inactive; HCV inhibitor: inactive; Pf growth 96h: inactive; Lassa entry inh: 17.8µM

What do the screens show for `CS(=O)(=O)N(CC(=O)N1CCOCC1)Cc1ccc(Cl)cc1`?
Pf growth 48h: inactive; Marburg entry inh: inactive; HCMV antiviral: inactive; HCV inhibitor: inactive; Pf growth 96h: 7.4µM; Lassa entry inh: inactive

What do the screens show for `Cc1ccc2nc3c(cc(C(=O)NCC4CCCO4)c(=N)n3C(C)C)c(=O)n2c1` (stereo not drawn)?
Marburg entry inh: inactive; HCMV antiviral: inactive; Lassa entry inh: inactive

What do the screens show for `Cc1cc(C=O)c(C)n1-c1ccc(N2CCCCC2)c([N+](=O)[O-])c1`?
Pf growth 48h: inactive; Marburg entry inh: inconclusive; HCMV antiviral: inactive; HCV inhibitor: inconclusive; Pf growth 96h: inconclusive; Lassa entry inh: inconclusive

Results for Cc1ccc(SCCNC(=O)c2ccc(C)c(S(=O)(=O)Nc3cccc(C)c3)c2)cc1 ?
Pf growth 48h: inconclusive; Marburg entry inh: inconclusive; HCMV antiviral: -70; HCV inhibitor: inactive; Pf growth 96h: inconclusive; Lassa entry inh: inconclusive

How did CC1CCCC(C)N1C(=O)CSc1nnc(COc2ccccc2)n1-c1ccccc1 (stereo not drawn) do in these assays?
Marburg entry inh: inactive; HCMV antiviral: inactive; HCV inhibitor: inactive; Pf growth 96h: 14.7µM; Lassa entry inh: inconclusive

How did COc1ccc(CCNC(=O)CCc2c(C)nc3cc(-c4ccc(Cl)cc4)nn3c2C)c(OC)c1 do in these assays?
Marburg entry inh: inactive; HCMV antiviral: inactive; Lassa entry inh: inactive

Results for Cc1coc2cc3oc(=O)c(CCC(=O)NCCCn4ccnc4)c(C)c3cc12 ?
Pf growth 48h: inactive; HCMV antiviral: inactive; HCV inhibitor: inconclusive; Pf growth 96h: 10.4µM

How did COc1ccc(S(=O)(=O)c2cn(CC(=O)Nc3cc(C)ccc3C)c3ccccc3c2=O)cc1 do in these assays?
Marburg entry inh: inactive; HCMV antiviral: inactive; Lassa entry inh: inactive

Source: PubChem (National Center for Advancing Translational Sciences (NCATS))
